Laboratory results: PubChem BioAssay (NCATS)
Records with an inconclusive call do not appear. Calls of active or inactive are those of the source. The call rests on the fitted dose curve; in most records, active means well fitted curve in the direction sought with a large enough effect; inconclusive means small, poorly fitted or top-dose-only effect, or another doubt; inactive means no such curve, though single readings can be large; an effect the other way counts as inactive or inconclusive.

How the values were obtained:
[1] = qHTS of pediatric cancer cell lines to identify multiple opportunities for drug repurposing: Primary screen for U-2 OS cells (AID 1347096); further: nearly all actives have a fitted effect of over 50% in size
Outline: (§1)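 Viability after 48 h compound treatment at 37C, 500-1,000 cells/well, read as ATP luminescence with CellTiter-Glo. Primary screens used 11-point (MIPE, 0.78 nM-46 µM) or 8-point (NPC, 0.59 nM-46 µM) final concentrations; follow-up screens used 11-point dilutions.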

[2] = qHTS of pediatric cancer cell lines to identify multiple opportunities for drug repurposing: Primary screen for Saos-2 cells (AID 1347097); further: nearly all actives have a fitted effect of over 40% in size
Outline: (§2)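 Readout: CellTiter-Glo luminescence, 48 h treatment. Controls DMSO (neutral) and bortezomib 2.3 µM final (positive). Potency and efficacy taken from primary-screen concentration-response curves.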

[3] = qHTS of pediatric cancer cell lines to identify multiple opportunities for drug repurposing: Primary screen for LAN-5 cells (AID 1347100)
Outline: as §1

[4] = qHTS of pediatric cancer cell lines to identify multiple opportunities for drug repurposing: Primary screen for Rh18 cells (AID 1347102); further: nearly all actives have a fitted effect of over 65% in size
Outline: as §1

[5] = qHTS of pediatric cancer cell lines to identify multiple opportunities for drug repurposing: Primary screen for OHS-50 cells (AID 1347103); further: nearly all actives have a fitted effect of over 40% in size
Outline: (§3)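 Cells (500-1,000/well) rested 5 h, then received compounds for 48 h; metabolically active cells were measured by CellTiter-Glo luminescence. Final concentrations spanned up to 46 µM (MIPE, 11-point) or 0.59 nM-46 µM (NPC, 8-point) in primary screens, 11-point in follow-ups.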

[6] = qHTS of pediatric cancer cell lines to identify multiple opportunities for drug repurposing: Primary screen for MG 63 (6-TG R) cells (AID 1347105); further: nearly all actives have a fitted effect of over 50% in size
Outline: as §2

[7] = qHTS of pediatric cancer cell lines to identify multiple opportunities for drug repurposing: Primary screen for BT-12 cells (AID 1347101); further: nearly all actives have a fitted effect of over 25% in size
Outline: as §3

[8] = qHTS of pediatric cancer cell lines to identify multiple opportunities for drug repurposing: Primary screen for RD cells (AID 1347104); further: nearly all actives have a fitted effect of over 55% in size
Outline: as §2

[9] = qHTS of pediatric cancer cell lines to identify multiple opportunities for drug repurposing: Primary screen for NB1643 cells (AID 1347099); further: nearly all actives have a fitted effect of over 50% in size
Outline: as §2

[10] = qHTS of pediatric cancer cell lines to identify multiple opportunities for drug repurposing: Primary screen for SK-N-SH cells (AID 1347098); further: nearly all actives have a fitted effect of over 65% in size
Outline: as §3
Potency means the concentration at half of the fitted maximal effect.

Structure (SMILES)	Potency [1]	Potency [2]	Potency [3]	Potency [4]	Potency [5]	Potency [6]	Potency [7]	Potency [8]	Potency [9]	Potency [10]
Cc1ccc(C(=O)Nc2ccc(CN3CCN(C)CC3)c(C(F)(F)F)c2)cc1C#Cc1cnc2cccnn12	5.9 µM (active)	2.35 µM (active)	11.8 µM (active)	2.09 µM (active)	1.09 µM (active)	7.43 µM (active)	–	–	–	–
C1Cc2[nH]nc(-c3nn[nH]n3)c2C1	inactive	inactive	inactive	inactive	inactive	inactive	inactive	inactive	–	–
O=C(Nc1nc2cccc(-c3ccc(CN4CCS(=O)(=O)CC4)cc3)n2n1)C1CC1	inactive	18.7 µM (active)	–	–	–	23.5 µM (active)	–	18.7 µM (active)	10.5 µM (active)	–
CCN1CCN(Cc2ccc(-c3cc4c(N[C@H](C)c5ccccc5)ncnc4[nH]3)cc2)CC1	18.7 µM (active)	0.209 µM (active)	0.0148 µM (active)	5.9 µM (active)	0.153 µM (active)	–	0.769 µM (active)	0.0074 µM (active)	–	–
N#CCNC(=O)c1ccc(-c2ccnc(Nc3ccc(N4CCOCC4)cc3)n2)cc1	inactive	–	–	–	–	18.7 µM (active)	17.2 µM (active)	16.6 µM (active)	–	12.1 µM (active)
COc1cc2c(Oc3ccc4[nH]c(C)cc4c3F)ncnc2cc1OCCCN1CCCC1	inactive	29.6 µM (active)	–	18.7 µM (active)	30.6 µM (active)	23.5 µM (active)	24.3 µM (active)	26.4 µM (active)	–	–
C=CC(=O)Nc1cccc(Oc2nc(Nc3ccc(N4CCN(C)CC4)cc3)ncc2Cl)c1	4.69 µM (active)	–	–	3.72 µM (active)	3.06 µM (active)	7.43 µM (active)	–	20.9 µM (active)	–	3.83 µM (active)
CC=CC1=C(C(=O)O)N2C(=O)[C@H](NC(=O)[C@H](N)c3ccc(O)cc3)[C@@H]2SC1	inactive	–	–	inactive	–	inactive	–	inactive	20.9 µM (active)	19.2 µM (active)
CC(C)(C)c1cc(C(C)(C)C)c(NC(=O)c2c[nH]c3ccccc3c2=O)cc1O	inactive	–	–	inactive	inactive	inactive	inactive	inactive	inactive	inactive
Cc1c(C)n(Cc2ccc(-c3ccccc3C(=O)O)cc2)c2ccc(C(=O)N[C@@H](C)c3ccc([N+](=O)[O-])cc3)cc12	inactive	–	–	inactive	–	18.7 µM (active)	–	1.66 µM (active)	0.187 µM (active)	3.04 µM (active)
Cc1cc(Nc2cc(CN3CCOCC3)c3nc(C)c(Cc4ccc(Cl)cc4F)n3n2)n[nH]1	inactive	5.9 µM (active)	0.469 µM (active)	13.2 µM (active)	27.3 µM (active)	14.8 µM (active)	–	20.9 µM (active)	–	–
O=C(C=Cc1cccnc1)NCCCCC1CCN(C(=O)c2ccccc2)CC1	0.118 µM (active)	–	–	–	–	–	–	–	–	0.482 µM (active)
C[C@@H](Oc1cc(-n2cnc3ccc(CN4CCN(C)CC4)cc32)sc1C(N)=O)c1ccccc1C(F)(F)F	29.6 µM (active)	–	0.0332 µM (active)	20.9 µM (active)	0.0968 µM (active)	inactive	24.3 µM (active)	–	0.0235 µM (active)	–
O=C(O)CCCc1c[nH]c2ccccc12	inactive	inactive	–	inactive	inactive	inactive	–	inactive	–	–
CCCCN1CCC(CNC(=O)c2c3n(c4ccccc24)CCCO3)CC1	inactive	–	–	–	–	0.935 µM (active)	–	–	–	15.2 µM (active)
CCCCCN(CCC12CC3CC(CC(C3)C1)C2)C(=O)NCCCc1ccncc1	inactive	18.7 µM (active)	16.6 µM (active)	–	19.3 µM (active)	–	–	–	–	–
COc1c(OCCCN2CCOCC2)ccc2c3n(c(=NC(=O)c4cnc(N)nc4)nc12)CCN3	inactive	0.0512 µM (active)	–	0.0812 µM (active)	–	0.0407 µM (active)	–	0.0724 µM (active)	–	–
COC(=O)Nc1nc2ccc(C(=O)c3ccc(F)cc3)cc2[nH]1	inactive	0.526 µM (active)	0.209 µM (active)	inactive	–	0.59 µM (active)	1.72 µM (active)	0.743 µM (active)	–	–
CC(C)c1ccccc1Cc1cc(C(=O)Nc2ccc(S(=O)(=O)c3ccccc3C(C)(C)C)cc2)c(O)c(O)c1O	inactive	26.4 µM (active)	23.5 µM (active)	18.7 µM (active)	24.3 µM (active)	–	21.7 µM (active)	–	–	–

Structure (SMILES)	Potency [1]	Potency [2]	Potency [3]	Potency [4]	Potency [5]	Potency [6]	Potency [7]	Potency [8]	Potency [9]	Potency [10]
c1cc(-c2cnn3cc(-c4ccc(OCCN5CCCCC5)cc4)cnc23)ccn1	inactive	–	9.35 µM (active)	20.9 µM (active)	9.68 µM (active)	18.7 µM (active)	24.3 µM (active)	18.7 µM (active)	3.72 µM (active)	21.5 µM (active)
CNC(=O)c1ccc(N2C(=S)N(c3cnc(C#N)c(C(F)(F)F)c3)C(=O)C23CCC3)cc1F	–	inactive	8.33 µM (active)	14.8 µM (active)	–	2.35 µM (active)	19.3 µM (active)	5.9 µM (active)	3.32 µM (active)	1.21 µM (active)
CC(C)(O)c1cc2nc(-c3cnc(N)nc3)nc(N3CCOCC3)c2s1	–	0.235 µM (active)	0.372 µM (active)	0.372 µM (active)	0.0306 µM (active)	0.0469 µM (active)	–	–	0.187 µM (active)	8.57 µM (active)
Cn1c2cc(S(C)=O)sc2c2cnn(Cc3cccc(N)c3)c(=O)c21 (centres undefined)	inactive	–	–	inactive	inactive	inactive	inactive	inactive	inactive	–
O=C(c1ccc(Nc2nccc(-c3cc4ccccc4s3)n2)cc1)N1CCC(N2CCCC2)CC1	–	16.6 µM (active)	11.8 µM (active)	14.8 µM (active)	7.69 µM (active)	18.7 µM (active)	27.3 µM (active)	10.5 µM (active)	11.8 µM (active)	19.2 µM (active)
C[C@]12CC[C@H](O)CC1=CCC1C2CC[C@]2(C)C(n3cnc4ccccc43)=CCC12 (some centres undefined)	inactive	–	–	inactive	–	inactive	inactive	inactive	–	–
O=C(Nc1cc(C(F)(F)F)cc(C(F)(F)F)c1)c1cc(Cl)ccc1O	–	2.64 µM (active)	0.332 µM (active)	4.18 µM (active)	0.432 µM (active)	0.743 µM (active)	1.72 µM (active)	0.662 µM (active)	0.372 µM (active)	2.41 µM (active)
CNC(=O)c1c(F)cccc1Nc1nc(Nc2cc3c(cc2OC)CCN3C(=O)CN(C)C)nc2[nH]ccc12	–	2.09 µM (active)	0.0526 µM (active)	8.33 µM (active)	0.344 µM (active)	18.7 µM (active)	–	0.662 µM (active)	0.132 µM (active)	8.57 µM (active)
Nc1cc(C(F)(F)F)c(-c2cc(N3CCOCC3)nc(N3CCOCC3)n2)cn1	–	1.48 µM (active)	0.469 µM (active)	0.59 µM (active)	0.153 µM (active)	0.187 µM (active)	–	–	0.296 µM (active)	0.482 µM (active)
Cc1nc2ccc(CN(C)c3ccc(C(=O)N[C@@H](CCC(=O)O)C(=O)O)s3)cc2c(=O)[nH]1	inactive	–	–	inactive	–	–	–	inactive	inactive	–
COc1cccc(-c2ccc(NC(=O)C3=C(C(=O)O)CCC3)c(F)c2)c1	–	13.2 µM (active)	13.2 µM (active)	inactive	–	–	19.3 µM (active)	–	5.26 µM (active)	24.1 µM (active)
CC(C)Nc1cc(C(F)(F)F)cc2nc(NC(=O)c3cccnc3)nn12	inactive	–	–	inactive	inactive	inactive	inactive	inactive	–	–
COc1ccc(OC)c(-c2nnc3ccc(-c4ccc(OC)c(O[C@@H]5CCOC5)c4)nn23)c1	–	29.6 µM (active)	–	13.2 µM (active)	17.2 µM (active)	–	9.68 µM (active)	–	18.7 µM (active)	30.4 µM (active)
Cc1cc(Nc2cc(NC(=O)c3c(Cl)cccc3Cl)ccn2)nc(N)n1	–	1.05 µM (active)	1.87 µM (active)	–	8.63 µM (active)	11.8 µM (active)	0.544 µM (active)	0.935 µM (active)	11.8 µM (active)	6.07 µM (active)
Nc1ncnc2c1c(-c1cnc3[nH]ccc3c1)nn2C1CCCC1	–	0.935 µM (active)	1.05 µM (active)	0.526 µM (active)	–	0.118 µM (active)	1.37 µM (active)	1.87 µM (active)	5.9 µM (active)	2.15 µM (active)
C[C@@]12O[C@@H](C[C@]1(O)CO)n1c3ccccc3c3c4c(c5c6ccccc6n2c5c31)CNC4=O	–	3.32 µM (active)	0.132 µM (active)	3.32 µM (active)	0.217 µM (active)	4.69 µM (active)	–	–	1.66 µM (active)	1.92 µM (active)
COc1cc(=C2C=c3ccccc3=N2)[nH]c1=Cc1[nH]c(C)cc1C	–	4.69 µM (active)	5.9 µM (active)	10.5 µM (active)	7.69 µM (active)	11.8 µM (active)	6.85 µM (active)	–	14.8 µM (active)	19.2 µM (active)
COc1cc2c(cc1-c1c(C)noc1C)ncc1[nH]c(=O)n([C@H](C)c3ccccn3)c12	18.7 µM (active)	–	5.9 µM (active)	5.9 µM (active)	0.485 µM (active)	1.87 µM (active)	–	4.69 µM (active)	–	–
